± gives the standard deviation of the averaged measurements.

The test system of this test is SUM149. Put plainly: percent difference in area under dose-response curve of relative cell number, RPMI vs HPLM; higher = drug relatively more effective in HPLM than RPMI (negative = less effective in HPLM). The following applies: treatment time: 72 h; dose range: 10-point, 1 nM to 20 µM; media compared: RPMI vs HPLM.
`COc1cc(O)c(CC=C(C)C)c(O)c1C(=O)/C=C/c1ccc(O)cc1` [Xanthohumol]: the “percent difference in area under dose-response curve” value (“percent difference in area” for short) was -9.86%.
Under `CC(=O)OC[C@H]1O[C@@H]([S-])[C@H](OC(C)=O)[C@@H](OC(C)=O)[C@@H]1OC(C)=O.CCP(CC)CC.[Au+]` [Auranofin] stands -10.3%; under `Fc1cc(-c2cccc3ncc(-c4cnn(C5CCNCC5)c4)nc23)cc(F)c1CN1CCOCC1`, 2.04%.
Under `C[C@@H]1CN(CC(=O)Nc2ccc3c(c2)Cc2cccc(-c4cc(=O)cc(N5CCOCC5)o4)c2S3)C[C@H](C)O1` stands -5.04%.
Under `CNC(=O)c1cc(Oc2ccc(NC(=O)Nc3ccc(Cl)c(C(F)(F)F)c3)c(F)c2)ccn1` [Regorafenib] stands -5.08%; under `CSc1cccc(Nc2ncc3cc(-c4c(Cl)cccc4Cl)c(=O)n(C)c3n2)c1`, 11.7%.
`CC(C)Oc1ccc(C(=O)N[C@H](CNC(=O)CN(C)C)Cc2ccc(-c3cn4cccc([C@H](C)O)c4n3)cc2)cc1Cl`: the “percent difference in area” value was -23.9%.
Under `Cc1ccc(NC(=O)c2ccc(CN3CCN(C)CC3)cc2)cc1Nc1nc(-c2cccnc2)cs1` [Masitinib] stands -3.29%; under `CC(C)(C#N)c1cc(Cn2cncn2)cc(C(C)(C)C#N)c1` [Anastrozole], -1.33%; under `CC(C)c1cc(-c2n[nH]c(=O)n2-c2ccc3c(ccn3C)c2)c(O)cc1O` [Ganetespib], -31.8%.
Under `Nc1cc(C(F)(F)F)c(-c2cc(N3CCOCC3)nc(N3CCOCC3)n2)cn1` stands -2.14%; under `CC(C)(C)c1cnc(CSc2cnc(NC(=O)C3CCNCC3)s2)o1`, -3.83%.
Consider `CC1=C(/C=C/C(C)=C/C=C/C(C)=C/C(=O)Nc2ccc(O)cc2)C(C)(C)CCC1` [Fenretinide], for which the “percent difference in area” value was -3.15%.
To `Cc1c(-c2ccc(-c3ccccc3F)cc2)nc2ccc(F)cc2c1C(=O)O` [Brequinar] belongs -6.11%; to `Cc1ccc(-n2nc(C(C)(C)C)cc2NC(=O)Nc2ccc(OCCN3CCOCC3)c3ccccc23)cc1`, -3.95%.
Under `Cc1cnc(NC(=O)Nc2cc(Br)c(C)cc2OC[C@@H]2CNCCO2)cn1` stands 1.27%; under `CC1(C)CCC2=C(O1)c1ccccc1C(=O)C2=O` [beta_Lapachone], 0.097%; under `C=C1/C(=C\C=C2/CCC[C@]3(C)[C@@H]([C@H](C)/C=C/[C@H](C)C(C)C)CC[C@@H]23)C[C@@H](O)C[C@@H]1O` [Doxercalciferol], -7.1%.
For `COc1ccc(COc2cc3oc(=O)c4cc(C(C)O)ccc4c3cc2OC)cc1` (centres undefined) [Palomid_529], the “percent difference in area” value was -0.0774%.
As for `Cc1cc(/C=C/c2ccc3cc(N(C)C)ccc3[n+]2C)c(C)n1-c1ccccc1` [Pyrvinium_pamoate], the “percent difference in area” value is -34.5%.
Under `Oc1ccc(/C=C/c2cc(O)cc(O)c2)cc1` [Resveratrol] stands -1.11%; under `Cc1ccc(-c2cc(C(F)(F)F)nn2-c2ccc(S(N)(=O)=O)cc2)cc1` [Celecoxib], 1.54 ± 3%.
Under `Cc1nc(Nc2n[nH]c3c2CN(C(=O)N[C@H](CN(C)C)c2ccccc2)C3(C)C)c2sccc2n1` stands -62.7%.
To `C[C@H](NC(=O)Cc1cc(F)cc(F)c1)C(=O)N[C@@H]1C(=O)N(C)c2ccccc2-c2ccccc21` belongs 8.45%; to `CN(C)CCOc1ccc(/C(=C(/CCCl)c2ccccc2)c2ccccc2)cc1` [Toremifene_Citrate], 2.31%.
Regarding `Cc1csc(-c2nnc(Nc3ccc(Oc4ncccc4-c4ccnc(N)n4)cc3)c3ccccc23)c1`, the “percent difference in area” value was -35.1%.
To `CS(=O)(=O)c1cccc(CNc2nc(Nc3ccc4c(c3)CCC(=O)N4)ncc2C(F)(F)F)c1` belongs -3.53%; to `CCn1c(-c2nonc2N)nc2c(C#CC(C)(C)O)ncc(OC[C@H]3CCCNC3)c21`, 4.22%; to `Cc1nccn1-c1ccc(Sc2cccc(C3(C(N)=O)CCOCC3)c2)cc1`, -9.07%.
Under `C[C@H]1[C@H](OC(=O)CCC(=O)O)O[C@@H]2O[C@@]3(C)CC[C@H]4[C@H](C)CC[C@@H]1[C@@]24OO3` [Artesunate] stands -1.87%; under `O=C1c2c(O)ccc(O)c2C(=O)c2c(NCCNCCO)ccc(NCCNCCO)c21` [Mitoxantrone_HCl], -32.7%; under `Cn1cnc([N+](=O)[O-])c1Sc1ncnc2[nH]cnc12` [Azathioprine], -50.6%.
To `CCCCCCCCCCCCC/C=C/[C@@H](O)[C@H](CO)N(C)C` [N_N_Dimethylsphingosine] belongs 6.06%; to `CC(C)[C@H](C(=O)Nc1ccc(C(=O)NO)cc1)c1ccccc1`, -15.2%.
